A structure can be active in one record and inactive in another. Active and inactive are the calls of the source. How the source made its calls: active means hit-call score of the fitted dose curve at least 0.9, where 1 is the maximum; inactive means score below 0.9.
Legend:
[1] = read-out: Macrophage colony-stimulating factor (MCSF), CSF1 (gene 1435); experiment: BSK_CASM3C_MCSF: BioMAP Diversity Plus: CASM3C Assay for Macrophage colony-stimulating factor (MCSF) Biomarker Activity (AID 2283044); conditions: primary human coronary artery smooth muscle cells; actives raise or lower the signal;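 further: M-CSF protein amount quantified by ELISA after 24 h exposure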
[2] = read-out: Low-density lipoprotein receptor (LDLR), LDLR (gene 3949); experiment: BSK_CASM3C_LDLR: BioMAP Diversity Plus: CASM3C Assay for Low-density lipoprotein receptor (LDLR) Biomarker Activity (AID 2283045); conditions: primary human coronary artery smooth muscle cells; actives raise or lower the signal;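 further: LDLR protein level on the cell surface quantified by ELISA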
[3] = read-out: Monocyte Chemoattractant Protein-1 (MCP1), CCL2 (gene 6347); experiment: BSK_CASM3C_MCP1: BioMAP Diversity Plus: CASM3C Assay for Monocyte Chemoattractant Protein-1 (MCP1) Biomarker Activity (AID 2283046); conditions: primary human coronary artery smooth muscle cells; actives raise or lower the signal;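 further: MCP-1 level quantified by ELISA 24 h after dosing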
[4] = BSK_CASM3C_Proliferation: Cell Proliferation Assessment in the BioMAP Diversity Plus: CASM3C Assay (AID 2283047); conditions: primary human coronary artery smooth muscle cells;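 further: sulforhodamine B total protein stain as relative cell number at 560 nm; sub-confluent cells exposed 48 h before staining; fitted both ways against DMSO so gain or loss of cell number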
[5] = read-out: Monokine induced gamma interferon (MIG), CXCL9 (gene 4283); experiment: BSK_CASM3C_MIG: BioMAP Diversity Plus: CASM3C Assay for Monokine induced gamma interferon (MIG) Biomarker Activity (AID 2283048); conditions: primary human coronary artery smooth muscle cells; actives raise or lower the signal;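 further: MIG protein level measured by ELISA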
[6] = read-out: serum amyloid A (SAA), SAA1 (gene 6288); experiment: BSK_CASM3C_SAA: BioMAP Diversity Plus: CASM3C Assay for serum amyloid A (SAA) Biomarker Activity (AID 2283049); conditions: primary human coronary artery smooth muscle cells; actives raise or lower the signal;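 further: SAA protein level quantified by ELISA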
[7] = BSK_CASM3C_SRB: Viability Assessment in the BioMAP Diversity Plus: CASM3C Assay (AID 2283050); conditions: primary human coronary artery smooth muscle cells;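 further: total protein by SRB staining as cytotoxicity measure in parallel cultures; cells exposed to compound for 24 h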
[8] = read-out: Thrombomodulin, THBD (gene 7056); experiment: BSK_CASM3C_Thrombomodulin: BioMAP Diversity Plus: CASM3C Assay for Thrombomodulin Biomarker Activity (AID 2283051); conditions: primary human coronary artery smooth muscle cells; actives raise or lower the signal;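 further: thrombomodulin protein level measured by ELISA 24 h after dosing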
[9] = read-out: Tissue Factor, F3 (gene 2152); experiment: BSK_CASM3C_TissueFactor: BioMAP Diversity Plus: CASM3C Assay for Tissue Factor Biomarker Activity (AID 2283052); conditions: primary human coronary artery smooth muscle cells; actives raise or lower the signal;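 further: cell surface tissue factor protein level read by ELISA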
[10] = read-out: Interferon-gamma inducible Protein 10 (IP10), CXCL10 (gene 3627); experiment: BSK_hDFCGF_IP10: BioMAP Diversity Plus: hDFCGF Assay for Interferon-gamma inducible Protein 10 (IP10) Biomarker Activity (AID 2283053); conditions: primary human foreskin fibroblasts; actives raise or lower the signal
In short: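 Primary foreskin fibroblasts, human; 24 h compound exposure; IP-10 by ELISA; bidirectional fit vs DMSO.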

[11] = read-out: Urokinase-type plasminogen activator receptor (uPAR), PLAUR (gene 5329); experiment: BSK_CASM3C_uPAR: BioMAP Diversity Plus: CASM3C Assay for Urokinase-type plasminogen activator receptor (uPAR) Biomarker Activity (AID 2283054); conditions: primary human coronary artery smooth muscle cells; actives raise or lower the signal;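 further: cell-surface uPAR protein level quantified by ELISA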
[12] = read-out: Vascular cell adhesion molecule 1 (VCAM1), VCAM1 (gene 7412); experiment: BSK_CASM3C_VCAM1: BioMAP Diversity Plus: CASM3C Assay for Vascular cell adhesion molecule 1 (VCAM1) Biomarker Activity (AID 2283055); conditions: primary human coronary artery smooth muscle cells; actives raise or lower the signal;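 further: VCAM-1 protein level quantified by ELISA on the cells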
[13] = read-out: Collagen III, COL3A1 (gene 1281); experiment: BSK_hDFCGF_CollagenIII: BioMAP Diversity Plus: hDFCGF Assay for Collagen III Biomarker Activity (AID 2283056); conditions: primary human foreskin fibroblasts; actives raise or lower the signal
In short: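 Human foreskin primary fibroblasts were exposed to test chemicals for 24 h, after which collagen III was quantified by ELISA. Activity was fitted bidirectionally against DMSO as negative control and baseline.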

[14] = read-out: Epidermal growth factor receptor (EGFR), EGFR (gene 1956); experiment: BSK_hDFCGF_EGFR: BioMAP Diversity Plus: hDFCGF Assay for Epidermal growth factor receptor (EGFR) Biomarker Activity (AID 2283057); conditions: primary human foreskin fibroblasts; actives raise or lower the signal
In short: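 hDFCGF system, primary human foreskin fibroblasts; compound 24 h; EGFR measured by ELISA; DMSO = negative control/baseline; bidirectional fitting.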

[15] = read-out: Interleukin-8 (IL8), CXCL8 (gene 3576); experiment: BSK_hDFCGF_IL8: BioMAP Diversity Plus: hDFCGF Assay for Interleukin-8 (IL8) Biomarker Activity (AID 2283058); conditions: primary human foreskin fibroblasts; actives raise or lower the signal
In short: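 hDFCGF human dermal fibroblasts; 24 h chemical exposure; IL-8 by ELISA; bidirectional curve fit vs DMSO baseline; gain or loss of signal scored.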

[16] = BSK_hDFCGF_Proliferation: Cell Proliferation Assessment in the BioMAP Diversity Plus: hDFCGF Assay (AID 2283059); conditions: primary human foreskin fibroblasts;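 further: curves fitted for both rise and fall of signal versus DMSO baseline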
In short: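 Steps: dose primary human dermal fibroblasts (foreskin); […] fix in 10% TCA; stain with 0.1% SRB; read 560 nm; fit gain or loss of signal against DMSO.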

[17] = read-out: Macrophage colony-stimulating factor (MCSF), CSF1 (gene 1435); experiment: BSK_hDFCGF_MCSF: BioMAP Diversity Plus: hDFCGF Assay for Macrophage colony-stimulating factor (MCSF) Biomarker Activity (AID 2283060); conditions: primary human foreskin fibroblasts; actives raise or lower the signal
In short: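 Human foreskin primary fibroblasts were treated with test chemical for 24 h, and M-CSF was then measured by ELISA. Data were fitted bidirectionally against DMSO as the negative control and activity baseline.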

[18] = BSK_hDFCGF_SRB: Viability Assessment in the BioMAP Diversity Plus: hDFCGF Assay (AID 2283061); conditions: primary human foreskin fibroblasts;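 further: cells exposed to compound for 24 h before the read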
In short: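 Human foreskin primary fibroblasts were treated with compound and assessed 24 h after dosing. Total protein was measured by sulforhodamine B staining (0.1% SRB after 10% TCA fixation, 560 nm read) as a cytotoxicity marker, with bidirectional fitting against DMSO baseline.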

[19] = read-out: TIMP metallopeptidase inhibitor 1 (TIMP1), TIMP1 (gene 7076); experiment: BSK_hDFCGF_TIMP1: BioMAP Diversity Plus: hDFCGF Assay for TIMP metallopeptidase inhibitor 1 (TIMP1) Biomarker Activity (AID 2283062); conditions: primary human foreskin fibroblasts; actives raise or lower the signal
In short: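 Primary human foreskin fibroblasts in the hDFCGF system were dosed with compound for 24 h, then TIMP-1 was measured by ELISA. Activity was fitted bidirectionally relative to DMSO control; parallel SRB staining assessed cytotoxicity.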

[20] = read-out: Monokine induced gamma interferon (MIG), CXCL9 (gene 4283); experiment: BSK_hDFCGF_MIG: BioMAP Diversity Plus: hDFCGF Assay for Monokine induced gamma interferon (MIG) Biomarker Activity (AID 2283063); conditions: primary human foreskin fibroblasts; actives raise or lower the signal
In short: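 ELISA read-out of MIG from primary human dermal fibroblasts 24 h post-dosing. Gain or loss of signal fitted bidirectionally, DMSO as baseline.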

Measured: AC50

CCCCOC(=O)COC(=O)c1ccccc1C(=O)OCCCC
active: [16] 20 µM
inactive: [1] | [2] | [3] | [4] | [5] | [6] | [7] | [8] | [9] | [10] | [11] | [12] | [13] | [14] | [15] | [16] | [17] | [18] | [19] | [20]

N#CCCC(Br)(C#N)CBr (stereo unspecified)
inactive: [14]
active: [1] 20 µM | [2] 12.2 µM | [3] 20 µM | [4] 3.93 µM | [5] 33.8 µM | [6] 11.8 µM | [7] 20 µM | [8] 20 µM | [9] 12.7 µM | [10] 3.73 µM | [11] 15.6 µM | [12] 11.9 µM | [13] 17 µM | [15] 12.7 µM | [16] 0.4 µM | [17] 5.08 µM | [18] 7.68 µM | [19] 4.28 µM | [20] 6.19 µM

OC(Cc1ccccc1Cl)(Cn1cncn1)C1(Cl)CC1 (stereo unspecified)
inactive: all assays above
